Results filed as inconclusive are left out. Calls of active or inactive are those of the source.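 The calls were made as follows, unless noted: active = viability at or below 30% in both replicate assays; inconclusive = viability at or below 30% in just one of the two assays; inactive = the rest.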
Assays:
[1] = reducers of endogenous Her2 protein level, primary screen, SKBR3 breast tumor cells, AlphaScreen, ATP viability (AID 461;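 active = Her2 level under about 52% in both replicate screens, with viability over 70% of control, limit read from the data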;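 as to Her2 level: lower value means less Her2 protein in the cells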;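 as to viability: percent of carrier control wells set as 100% viability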); details: 18-24 h, measured here: SKBR3 viability, ATP luminescence, at 10 µM
[2] = molecular target: Receptor tyrosine-protein kinase erbB-2 (Homo sapiens) (UniProt P04626); experiment: as above; details: 18-24 h, at 10 µM, stronger effect = lower value
[3] = SK-BR-3 cell growth inhibitors, pilot screen, 24 h, human (AID 572;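 active = viability at or below 10% of carrier control in both of two separate runs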;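 also: compound exposure lasted between 18 and 24 h rather than exactly 24 h; 100% = carrier-treated control wells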); details: SK-BR-3 viability, CellTiter-Glo luminescence, at 10 µM, stronger effect = lower value
[4] = HUVEC growth inhibition – cell-based, human, primary screen (AID 575); details: HUVEC proliferation, CellTiter-Glo luminescence, 72 h; at 10 µM; stronger effect = lower value;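 also: 100% = median of untreated cell wells with 0.1% DMSO on each plate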
[5] = growth inhibitors of H69AR lung tumor, primary screen, human, duplicate replicates (AID 580;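 active = viability at or under a set limit in both replicates, limit being median viability minus 3 SD, cut at about 48% in these data, passing the limit was not always enough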;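 also: 100% = mean luminescence of untreated wells and 0% = no signal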); details: H69AR lung tumor cells viability, ATP luminescence, 72 h; at 10 µM; stronger effect = lower value
[6] = reversal of MRP1-mediated doxorubicin resistance, pilot screen, H69AR cells, doxorubicin co-treatment (AID 601;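 active = viability loss from added drug above about 55%, and viability with drug at most 40%, in both replicates, limit read from the data, passing the limit was not always enough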); details: CellTiter-Glo, 72 h, at 10 µM; for differential viability (reversal): stronger effect = higher value
[7] = 384-well plate pilot, post-Golgi transport modulator project, inhibition of yeast transport mutant growth (AID 636; in the data active = inhibition above about 31%); details: absorbance 615 nm, about 18 h, stronger effect = higher value
[8] = growth suppression of yeast trafficking mutant, preliminary HTS, modulators of trafficking downstream of Golgi apparatus project, 1536-format plate, OD 615 nm (AID 637; in the data active = inhibition above about 30%); details: yeast transport mutant growth, absorbance 615 nm, 18 h; stronger effect = higher value
[9] = OD615 S. cerevisiae growth inhibition, permissive medium, pilot counter-assay, permissive growth control for S. cerevisiae lifespan shortening project (AID 705;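 active = growth inhibition above 25% in both replicates, a cutoff set 3 SD above the mean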); details: OD615, 24 h, at 10 µM, stronger effect = higher value
[10] = Restrictive medium S. cerevisiae growth inhibition, OD615, pilot screen of yeast lifespan reduction project, restrictive growth control (AID 706;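 active = growth inhibition above a set limit, 3 SD over mean compound inhibition, in both replicates, cut at about 43% in these data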;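 also: modified DeaD lifespan yeast strain shifted to restrictive glucose medium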); details: OD615, 48 h, at 10 µM, stronger effect = higher value
[11] = viability gain of MRP-1-high H69AR cells under doxorubicin, pilot screen, MRP-1 activator project, CellTiter-Glo, duplicate (AID 807;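 active = viability increase at or above a cutoff of the median across tested compounds plus 3 SD, cut at about 8.5% in these data, passing the limit was not always enough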;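 also: compound pretreatment 18-22 h then 72 h combined with doxorubicin; 0% = doxorubicin alone and 100% = vehicle without doxorubicin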); details: H69AR viability with doxorubicin, CellTiter-Glo luminescence; at 10 µM; stronger effect = higher value
[12] = growth suppression of beta-catenin knockout HCT116, pilot screen, human colon tumor cells (AID 823;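 active = cell viability at or below a set limit in both duplicate runs, the limit being the all-compound median minus 4 SD, cut at about 23% in these data, passing the limit was not always enough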;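 also: 0% = wells killed by 20 µM Hyamine and 100% = untreated DMSO cell wells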); details: CellTiter-Glo, 60 h, at 10 µM, stronger effect = lower value
[13] = growth suppression of PTEN-deleted HCT116, pilot screen, cell-based, HCT116 clonal line, CellTiter-Glo (AID 824;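 active = viability at or below 27.92% in each of two runs, the all-compound median minus 4 SD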;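 also: 0% = 20 µM Hyamine control and 100% = vehicle cell control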); details: 60 h, at 10 µM, stronger effect = lower value
[14] = inhibitors of the yeast RAM network, pilot screen, dse1pr::URA3 reporter, 5-FOA selection (AID 869;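 active = inhibition over a set limit, the all-compound mean plus 3 SD, in both replicate runs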;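 also: 0% = DMSO wells with no growth and 100% = 10 µM 1-NA-PP1 with full growth; RAM network block rescues cells from 5-FOA so hits raise OD615 growth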); details: S. cerevisiae dse1pr::URA3 5-FOA growth, OD615, 2 d; at 10 µM; stronger effect = higher value; strain carries analog-sensitive mutant Cbk1 kinase
[15] = H69AR cells + 2 uM doxorubicin, measured here: viability with 2 uM doxorubicin, stronger effect = lower value
[16] = H69AR cells, compound alone cytotoxicity

Sequence of Receptor tyrosine-protein kinase erbB-2 (Homo sapiens) (P04626 whole entry, looked up): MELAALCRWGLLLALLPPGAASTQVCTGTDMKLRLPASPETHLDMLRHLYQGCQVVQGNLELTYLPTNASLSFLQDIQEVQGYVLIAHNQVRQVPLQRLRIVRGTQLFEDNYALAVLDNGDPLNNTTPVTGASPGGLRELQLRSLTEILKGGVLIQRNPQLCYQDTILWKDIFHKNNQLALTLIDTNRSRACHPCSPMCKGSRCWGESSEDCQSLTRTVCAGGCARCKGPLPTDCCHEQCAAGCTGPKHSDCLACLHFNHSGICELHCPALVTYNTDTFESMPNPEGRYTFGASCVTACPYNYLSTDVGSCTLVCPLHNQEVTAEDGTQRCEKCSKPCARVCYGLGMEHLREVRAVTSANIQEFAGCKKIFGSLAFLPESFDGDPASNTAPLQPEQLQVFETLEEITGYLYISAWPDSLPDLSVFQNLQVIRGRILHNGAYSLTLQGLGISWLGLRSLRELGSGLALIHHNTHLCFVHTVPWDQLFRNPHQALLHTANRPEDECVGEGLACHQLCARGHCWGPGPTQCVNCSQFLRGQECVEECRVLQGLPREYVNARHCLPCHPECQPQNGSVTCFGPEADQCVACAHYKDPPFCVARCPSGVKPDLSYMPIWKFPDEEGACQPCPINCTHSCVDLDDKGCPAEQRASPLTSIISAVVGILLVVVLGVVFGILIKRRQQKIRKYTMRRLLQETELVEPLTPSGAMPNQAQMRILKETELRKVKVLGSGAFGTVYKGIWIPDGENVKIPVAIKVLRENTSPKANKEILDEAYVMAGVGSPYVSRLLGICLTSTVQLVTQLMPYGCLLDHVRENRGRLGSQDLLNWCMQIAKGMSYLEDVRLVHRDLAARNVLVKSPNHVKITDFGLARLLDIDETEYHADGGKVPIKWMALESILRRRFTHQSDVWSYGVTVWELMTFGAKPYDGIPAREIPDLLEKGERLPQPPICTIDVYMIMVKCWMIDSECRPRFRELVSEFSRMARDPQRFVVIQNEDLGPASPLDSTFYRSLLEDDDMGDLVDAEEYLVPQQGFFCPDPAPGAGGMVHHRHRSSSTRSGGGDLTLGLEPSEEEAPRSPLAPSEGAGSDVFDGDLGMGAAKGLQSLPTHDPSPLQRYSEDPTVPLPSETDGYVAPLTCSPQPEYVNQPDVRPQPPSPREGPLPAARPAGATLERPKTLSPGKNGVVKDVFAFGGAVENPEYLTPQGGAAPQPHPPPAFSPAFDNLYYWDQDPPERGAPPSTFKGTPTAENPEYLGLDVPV

SMILES	viability [1]	Her2 level [2]	viability [3]	viability [4]	viability [5]	differential viability (reversal) ([6]; H69AR cells + 2 uM doxorubicin)	viability [6, 15]	viability [6, 16]	inhibition [7]	inhibition [8]	growth inhibition [9]	growth inhibition [10]	viability increase [11]	viability [12]	viability [13]	inhibition [14]
Cc1[nH]c2ccccc2c1Cc1nnc(SCC(=O)NCc2ccco2)o1	93%	93% (inactive)	93% (inactive)	97.5% (inactive)	93.7% (inactive)	8% (inactive)	85.7%	93.7%	1.6% (inactive)	-2.17% (inactive)	-12.4% (inactive)	12.7% (inactive)	-3.96% (inactive)	103% (inactive)	95.5% (inactive)	2.85% (inactive)
C=CCN1C(=O)/C(=C2/Sc3ccccc3N2C)SC1=Nc1c(C)n[nH]c1C	107%	86.5% (inactive)	107% (inactive)	85% (inactive)	75.5% (inactive)	–	–	–	-5.2% (inactive)	0.48% (inactive)	–	–	–	–	–	–
Cc1nn(-c2nc3ccccc3s2)c(C)c1Oc1ccccc1O	102%	79.5% (inactive)	102% (inactive)	20.3% (active)	–	-6.93% (inactive)	67%	60%	-6.13% (inactive)	-0.63% (inactive)	–	–	–	–	–	–
C=CCSc1nnc2n(-c3ccccc3OC)c(=O)c3c4c(sc3n12)CCC4	83.5%	100% (inactive)	83.5% (inactive)	79.9% (inactive)	89.1% (inactive)	–	–	–	-0.67% (inactive)	-0.95% (inactive)	–	–	–	–	–	–
Cn1cccc1Cc1nnc(SCC(=O)N2CCOCC2)n1-c1ccc(F)cc1	88.5%	104% (inactive)	88.5% (inactive)	106% (inactive)	99.7% (inactive)	11.4% (inactive)	88.3%	99.7%	-6.93% (inactive)	0.33% (inactive)	5.02% (inactive)	19.7% (inactive)	-1.33% (inactive)	102% (inactive)	94.3% (inactive)	-0.47% (inactive)
COc1ccc(/C=N/n2cnnc2SCc2ccc(OC)cc2)cc1	83.5%	90.5% (inactive)	83.5% (inactive)	87.6% (inactive)	89.9% (inactive)	-6.8% (inactive)	96.7%	89.9%	0% (inactive)	4% (inactive)	4.08% (inactive)	30.7% (inactive)	3.56% (inactive)	90.6% (inactive)	93.9% (inactive)	2.4% (inactive)
